Only some compounds are listed: those with a hit (about 2.4% of all), similar ones and a draw of the others.
Pol kappa inh-1 = DNA polymerase kappa (human) inhibition; purified Pol kappa, fluorescent DNA synthesis assay, 10 min; Potency, µM (highest dose often 107 µM), for inactives: at the highest dose activity, negative = inhibition, usual class: inhibitors; 0.53% of 400,000 active; AID 588579; also: potency is read from the fitted curve at half-maximal effect; % is scaled to controls: 0 for no effect and ±100 for the full control effect
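10 nM Pol kappa preincubated 15 min at room temperature with compounds, then reaction started with substrate at 50 nM final. Fluorescence read kinetically at 0 and 10 min; buffer-only wells served as negative control.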
Pol iota inh = blocks human DNA polymerase iota activity; Q9UNA4; Pol iota fluorescent replication assay, 10 min; Potency, µM (highest dose often 115 µM), inactives show at the top dose activity, negative = inhibition, usual class: inhibitors; 1% of 390,000 active; also: potency is read from the fitted curve at half-maximal effect
Target sequence (Q9UNA4 whole entry, looked up): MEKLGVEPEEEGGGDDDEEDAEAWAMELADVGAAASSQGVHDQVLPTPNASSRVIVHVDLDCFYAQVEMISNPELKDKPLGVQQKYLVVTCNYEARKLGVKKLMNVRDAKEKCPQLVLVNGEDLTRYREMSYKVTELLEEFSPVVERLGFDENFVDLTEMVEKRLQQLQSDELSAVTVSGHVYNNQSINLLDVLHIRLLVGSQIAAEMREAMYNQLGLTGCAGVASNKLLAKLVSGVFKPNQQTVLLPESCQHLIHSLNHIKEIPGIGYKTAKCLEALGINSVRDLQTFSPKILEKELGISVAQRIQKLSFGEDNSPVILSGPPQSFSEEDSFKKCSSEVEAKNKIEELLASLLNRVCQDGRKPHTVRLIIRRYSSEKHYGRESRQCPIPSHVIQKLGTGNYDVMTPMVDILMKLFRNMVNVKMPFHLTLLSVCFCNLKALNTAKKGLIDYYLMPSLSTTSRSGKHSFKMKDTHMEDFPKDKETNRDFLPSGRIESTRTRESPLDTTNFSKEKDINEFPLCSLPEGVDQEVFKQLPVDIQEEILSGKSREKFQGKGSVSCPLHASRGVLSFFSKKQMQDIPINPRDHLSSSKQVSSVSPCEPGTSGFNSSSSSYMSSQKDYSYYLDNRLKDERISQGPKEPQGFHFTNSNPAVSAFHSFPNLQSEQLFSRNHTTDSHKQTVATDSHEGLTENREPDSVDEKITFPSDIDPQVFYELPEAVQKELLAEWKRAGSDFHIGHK
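Pol iota at 10 nM preincubated 15 min with compounds at room temperature; reaction started with fluorescent substrate, 50 nM final. Fluorescence read kinetically at 0 and 10 min; buffer-only wells as negative control.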
WRN helicase inh = WRN helicase (human) inhibition; Q14191; WRN helicase unwinding, fluorescent forked duplex, kinetic; Potency, µM (highest dose often 114 µM), without a hit: top-dose activity change, negative = inhibition, usual class: inhibitors; 0.46% of 360,000 active; also: potency is read from the fitted curve at half-maximal effect; % is scaled to controls: 0 for no effect and ±100 for the full control effect; nearly all actives have a fitted effect of over 55% in size
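Primary qHTS, 1536-well format. 20 nM WRN + compound, 15 min RT; start with 100 nM forked fluorophore/quencher duplex, 2 mM ATP (final); kinetic read ex 525/em 598 nm.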
Pol eta inh-1 = blocks human DNA polymerase eta activity; Q9Y253; recombinant Pol eta, fluorescent DNA replication assay; Potency, µM (highest dose often 114 µM), for inactives: at the top dose activity change, negative = inhibition, most hits filed as inhibitors; 1.2% of 390,000 active; AID 588591; also: potency is read from the fitted curve at half-maximal effect; % is scaled to controls: 0 for no effect and ±100 for the full control effect
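Pol eta at 10 nM preincubated with compounds 15 min at room temperature; reaction started with fluorescent substrate (50 nM final) and read kinetically at 0 and 10 min.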
Pol beta inh = blocks human DNA polymerase beta activity; P06746; Pol beta primer extension/strand displacement, fluorescence kinetic; Potency, µM (series often up to 114 µM), for the others: at the highest dose activity change, negative = inhibition, actives largely listed as inhibitors; 1.3% of 340,000 active; AID 485314; also: potency is read from the fitted curve at half-maximal effect; % is scaled to controls: 0 for no effect and ±100 for the full control effect
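Pol beta (10 nM) was preincubated with compound for 15 min at room temperature. The reaction was then started with 50 nM substrate and read immediately and after a further 10 min at room temperature.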
FEN1 inhibitor = human FEN1 inhibition. Potency, µM (titrated, usually from 114 µM), for the others: at the top dose activity change, negative = inhibition, hits mostly inhibitors. Recombinant FEN1 flap cleavage, fluorescence, 15 min. 0.35% of 390,000 active. P39748. AID 588795; also: potency is read from the fitted curve at half-maximal effect; % is scaled to controls: 0 for no effect and ±100 for the full control effect; nearly all actives have a fitted effect of over 65% in size
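Steps: FEN1 (10 nM) dispensed; compound added by pin tool; 15 min at room temperature; substrate added to 50 nM final; reads at 0 min and 15 min; data normalized and fitted (four-parameter Hill).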
GALK confirm = galactokinase (human) inhibition, confirmation. shares compounds with Pol eta inh-1. 70% of 150 active. purified GALK, Kinase-Glo ATP depletion luminescence. AID 2015. Potency, µM (highest dose often 115 µM), without a hit: top-dose activity, negative = inhibition, actives largely listed as inhibitors
GALK redox cs = redox cycling activity in phenol red-HRP assay; shares compounds with Pol eta inh-1; Phenol red-HRP H2O2 redox cycling, absorbance 600 nm; Potency, µM (top dose mostly 115 µM), inactives show top-dose activity change, negative = H2O2 signal, actives largely listed as inhibitors; 40% of 150 active
HEK293 viability = HEK-293 cytotoxicity, GALK inhibitor secondary | shares compounds with Pol eta inh-1 | HEK-293 viability, ATP luminescence (CellTiter-Glo), 24/48 h | Potency, µM (series often up to 46.1 µM), for the others: top-dose activity change, negative = cytotoxicity, usual class: inhibitors | 10% of 170 active | AID 2547; also: potency is read from the fitted curve at half-maximal effect; % is scaled to controls: 0 for no effect and ±100 for the full control effect
Pol kappa inh-2 = confirmation of human DNA polymerase kappa inhibitors. shares compounds with Pol eta inh-1. AID 720501. purified Pol-kappa, fluorescent strand-displacement substrate. Potency, µM, most hits filed as inhibitors. 76% of 920 active; also: potency is read from the fitted curve at half-maximal effect
Pol eta inh-2 = confirmation of human DNA polymerase eta inhibitors; shares compounds with Pol eta inh-1; Pol eta primer extension, TAMRA/BHQ fluorescence, 10 min; Potency, µM, actives largely listed as inhibitors; 64% of 2,600 active; also: potency is read from the fitted curve at half-maximal effect
Starred values were filed as active, the others as inactive; ? = inconclusive; nt = not tested or not shown; [ ] = remark or other dose. Calls follow the shape of the dose curve; as a rule, active = well fitted curve in the direction sought with a large enough effect; inconclusive = small, poorly fitted or top-dose-only effect, or another doubt; inactive = no such curve, though single readings can be large; an effect the other way counts as inactive or inconclusive.

SMILES | Pol kappa inh-1 | Pol iota inh | WRN helicase inh | Pol eta inh-1 | Pol beta inh | FEN1 inhibitor | Pol eta inh-2 | others
Cc1cc(C)c(C(=O)/C=C/c2ccco2)c(=O)[nH]1 | ? | ? | -3.2%[11.6 µM] | 56.2µM* | 14.1µM* | -3.6% | 84.9*
O=C(CN1C(=O)c2ccccc2C1=O)Nc1cc(C(=O)O)cc(C(=O)O)c1 | 15.9% | 24.6% | 4.1% | -2.8% | 17.0% | -5.6% | nt
COC(=O)c1ccc(CSc2ccc3nnc(-c4ccccn4)n3n2)o1 | -0.4% | 19.3% | 2.1% | -16.0% | -4.3% | 0.0% | nt | GALK confirm=-6.9%;GALK redox cs=0.8%;HEK293 viability=-0.7%
CCOC(=O)c1ccc(NC2=CC(=O)C(=O)c3ccccc32)cc1 | -6.4% | ? | -26.4%[57.1 µM] | 35.5µM* | 3.4% | -8.5% | ?
CCc1ccc(-c2csc3ncn(CC(=O)NCc4ccco4)c(=O)c23)cc1 | 1.6% | 19.1% | -12.1% | -3.9% | -20.4% | -14.9% | nt
Cc1ccc(CCNC(=O)c2c[nH]c3ccc(S(=O)(=O)Nc4ccc(C)cc4C)cc3c2=O)cc1 | -14.2%[60.1 µM] | ? | nt | 50.1µM* | ? | 2.8% | ?
COc1ccc(N2CC(C(=O)Nc3nnc(SCC(=O)NCc4ccco4)s3)CC2=O)cc1 (centres undefined) | -42.4% | ? | ? | 22.4µM* | ? | -16.6% | ? | Pol kappa inh-2=42.3*
Cc1ccc(S(=O)(=O)N(C)C)cc1NC(=O)COC(=O)CCC(=O)c1ccc(F)cc1 | -6.8% | -4.4% | 12.6% | -10.9% | 7.2%[57.1 µM] | -7.2% | nt
CC(C)c1ccc(CN(C(=O)/C=C/c2ccco2)C2CCS(=O)(=O)C2)cc1 (centres undefined) | -24.5% | ? | ? | ? | ? | -8.1% | nt
CCc1ccc(NC(=O)c2ccc(Cn3nc(N4CCN(c5ccccc5)CC4)ccc3=O)o2)cc1 | -26.8% | ? | nt | 20µM* | ? | -13.0% | ? | Pol kappa inh-2=?
O=C(NCCCN1CCCC1)c1ccc2c(c1)N(Cc1ccccc1F)C(=O)c1ccccc1S2(=O)=O | -0.8% | 3.4% | -4.6% | -12.3% | -8.1% | 20.0% | nt
Cc1nc(Nc2nc3ccccc3o2)nc2c1C(=O)CC(C)(C)C2 | nt | nt | nt | nt | nt | nt | nt | HEK293 viability=-6.5%
O=C1N=c2ccccc2=C1c1sc(=O)[nH]c1O | -25.4% | -13.3% | -8.0% | -4.1% | 5.7% | -1.7% | nt
O=C(CN1C(=O)COc2ccccc21)c1ccc(Cl)cc1 | -9.8% | 15.5% | -6.5% | 8.7% | 5.7% | -15.1% | nt
CN1CCN(CCNC(=O)c2cnn(-c3ccc(F)cc3)c2C2CCN(C(=O)OC(C)(C)C)CC2)CC1 | 4.1% | 18.1% | nt | -7.9% | 9.7% | ? | nt
N#Cc1cc(C(=O)c2ccccc2O)cn(-c2nccs2)c1=O | -29.2% | -16.2% | -6.6%[11.6 µM] | 15.8µM* | 20µM* | -18.0% | 67.5*
O=C1NC(=Nc2ccccc2Cl)S/C1=C\c1cccc([N+](=O)[O-])c1O | -30.7% | ? | -21.5%[11.6 µM] | ? | ? | ? | ? | Pol kappa inh-2=16.8*
O=C(NNC(=O)C1CCN(Cc2cccc(F)c2)CC1)c1cccs1 | -7.9% | 133.8% | 3.2% | -18.9% | 41.1% | -3.4% | nt
CC(=O)c1cccc(-c2ccc3c(=O)[nH]c(Nc4ccccc4)cc3c2)c1 | ? | ? | -19.2%[57.1 µM] | 20µM* | nt | 1.2% | 75.7*
O=C(O)CN1C(=O)/C(=C\c2cccc(OCc3ccc(Cl)cc3Cl)c2)SC1=S | -8.5% | ? | -14.7%[11.6 µM] | 79.4µM* | -0.2% | ? | ? | Pol kappa inh-2=47.4*
CCCCOc1ccc(/C=C/C(=O)Nc2ccc([N+](=O)[O-])cc2C)cc1 | 1.0% | -10.4% | -13.5%[57.1 µM] | -14.0% | 13.5% | 1.0% | nt
Cc1cc(C)cc(NC(=O)CCc2c(C)nc3c4cccnc4nn3c2C)c1 | -5.4% | 23.7% | nt | 3.3% | 41.3% | 2.8% | nt
O=c1[nH]n2c(=O)c3c([nH]c2c1N=Nc1cccc(Cl)c1)CCCC3 | -15.0% | 1.2% | ? | ? | ? | -25.4% | 75.7*
C[C@@H](C(=O)Nc1nc(-c2ccccn2)cs1)N1C(=O)C2CCCCC2C1=O (some centres undefined) | -14.9% | 7.08µM* | ? | 12.6µM* | 12.6µM* | 17.9% | ?
COC1=C(N)C(=O)c2nc(-c3nc(C(=O)O)c(C)c(-c4ccc(OC)c(OC)c4O)c3N)ccc2C1=O | 50.1µM* | 0.891µM* | ? | 3.55µM* | 10µM* | 3.98µM* | nt | GALK confirm=?;GALK redox cs=0.943µM*;HEK293 viability=0.0125µM*
SMILES | Pol kappa inh-1 | Pol iota inh | WRN helicase inh | Pol eta inh-1 | Pol beta inh | FEN1 inhibitor | Pol eta inh-2 | others
CCC(=O)Nc1cccc(-c2nc3ccc(C)cc3o2)c1 | -2.8% | 12.5% | 4.1% | 0.1% | -1.9% | -9.1% | nt
Cc1ccc2nc(-c3ccc(NC(=O)CSc4nc(N)cc(=O)[nH]4)cc3)sc2c1 | -9.5% | -20.0% | 7.0% | -2.7% | -2.4% | -3.8% | nt
CSc1nnc(-c2ccco2)c(-c2ccco2)n1 | ? | ? | ? | 11.2µM* | 8.91µM* | -20.2% | ?
C/C(N)=C(/C#N)C(=O)CN1C(=O)NC(Cc2c[nH]c3ccccc23)C1=O (centres undefined) | ? | ? | -31.0% | 31.6µM* | 28.2µM* | 2.9% | ?
CC(=O)Nc1ccc(S(=O)(=O)N(C)c2ccc(OCCOc3cccc(C)c3)cc2)cc1 | ? | 31.6µM* | ? | 20µM* | nt | 9.7% | ? | Pol kappa inh-2=37.7*
CCOC(=O)N1C(=O)NC(=O)C1c1ccccc1 (centres undefined) | -16.1% | 9.5% | 1.4% | -6.7% | nt | 5.4% | nt
CC/C(O)=C1\C(=O)CC(c2ccccc2)CC1=NCCc1c(C)[nH]c2ccc(C)cc12 (centres undefined) | -12.4% | 26.7% | -1.2% | ? | 0.5% | 1.4% | nt
Cc1cc(=O)oc2cc(OCC(=O)Nc3cccnc3)ccc12 | -19.0% | 56.4% | 3.5% | -13.2% | nt | -3.0% | nt
CCOc1cc(/C=C2/C(=N)N3OC(C)=CC3=NC2=O)ccc1OC(=O)c1ccco1 | -6.7%[60.1 µM] | -1.8% | -4.8% | -5.7% | -6.1% | 5.7% | nt
Cc1ccccc1NS(=O)(=O)c1ccc2[nH]cc(C(=O)NC(C)c3ccccc3)c(=O)c2c1 (centres undefined) | 3.7%[60.1 µM] | ? | nt | 25.1µM* | 39.8µM* | -5.9% | ?
